Data from PubChem BioAssay AID1159580 (chemical genetic matrix, 2015).
Several values for one entry are separate records, joined by “and”; a condition that tells them apart may be missing. Identical values can stand only once. Screen size: about 5,500 compounds; about 2,000 (36%) were called active. Roughly 18% stayed inconclusive and do not appear here. No stated cut-off is given here; in the data, active means normalized growth mostly below about 0.91 (no sharp cut-off); inconclusive means no clear call, values can overlap the other calls; inactive means mostly above about 0.92. The list shows a part of the results.

Test: chemical genetic growth profiling, strain panel (AID 1159580);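 further: tested at 20 µM; growth read once vehicle control cultures reached saturation at 30 °C; 1 = growth at the plate median or of vehicle wells; lower values mean less growth of the strain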
Details: S. cerevisiae deletion strains, growth OD

Measured: normalized growth

OCc1ccccc1O
inactive: locus YAL021C, strain ccr4, active compounds read low 1.02 | locus YAL026C, strain drs2, active compounds read low 1.02 | locus YAL030W, strain snc1, active compounds read low 1 | locus YBL061C, strain skt5, active compounds read low 1.03 | locus YBR009C, strain hhf1, active compounds read low 1.02 | locus YBR021W, strain FUR4, active compounds read low 1.02 | locus YBR023C, strain chs3, active compounds read low 1.02 | locus YBR171W, strain sec66, active compounds read low 1.01 | locus YBR229C, strain ROT2, active compounds read low 1.02 | locus YBR231C, strain swc5, active compounds read low 1.03 | locus YBR279W, strain paf1, active compounds read low 1.03 | locus YCL011C, strain gbp2, active compounds read low 1.03 | locus YCL016C, strain dcc1, active compounds read low 1.02 | locus YCL029C, strain bik1, active compounds read low 0.995 | locus YCL069W, strain vba3, active compounds read low 1 | locus YCR088W, strain abp1, active compounds read low 1.04 | locus YDL005C, strain med2, active compounds read low 1.02 | locus YDL035C, strain GPR1, active compounds read low 1.02 | locus YDL040C, strain nat1, active compounds read low 1.01 | locus YDL074C, strain BRE1, active compounds read low 1.04 | locus YDL101C, strain DUN1, active compounds read low 1.02 | locus YDL134C, strain PPH21, active compounds read low 1.02 | locus YDL185W, strain tfp1, active compounds read low 0.992 | locus YDL192W, strain arf1, active compounds read low 0.991 | locus YDR001C, strain nth1, active compounds read low 1.02 | locus YDR069C, strain doa4, active compounds read low 1.03 | locus YDR101C, strain arx1, active compounds read low 0.987 | locus YDR137W, strain rgp1, active compounds read low 1.02 | locus YDR150W, strain NUM1, active compounds read low 1.02 | locus YDR159W, strain sac3, active compounds read low 1.05 | locus YDR162C, strain NBP2, active compounds read low 1 | locus YDR195W, strain ref2 1.02 | locus YDR297W, strain sur2, active compounds read low 1.02 | locus YDR318W, strain mcm21, active compounds read low 0.992 | locus YDR334W, strain swr1, active compounds read low 1.03 | locus YDR335W, strain msn5, active compounds read low 1.03 | locus YDR388W, active compounds read low 0.991 | locus YDR392W, strain spt3, active compounds read low 1.03 | locus YDR502C, strain sam2, active compounds read low 0.988 | locus YEL003W, strain gim4, active compounds read low 1.02 | locus YEL037C, strain rad23, active compounds read low 1 | locus YEL061C, strain CIN8 (second series), active compounds read low 1.01 | locus YEL061C, strain CIN8, active compounds read low 1.01 | locus YER015W, strain faa2, active compounds read low 0.998 | locus YER016W, strain bim1, active compounds read low 1.03 | locus YER110C, active compounds read low 0.995 | locus YER111C, strain swi4, active compounds read low 0.997 | locus YER155C, strain BEM2 (second series), active compounds read low 1.05 | locus YER155C, strain BEM2, active compounds read low 1.02 | locus YER167W, strain BCK2, active compounds read low 1.01 | locus YFR010W, strain ubp6, active compounds read low 1.02 | locus YGL078C, strain dbp3, active compounds read low 0.978 | locus YGL086W, strain mad1, active compounds read low 1.01 | locus YGL167C, strain pmr1, active compounds read low 1.02 | locus YGL173C, strain kem1, active compounds read low 1.02 | locus YGL227W, strain vid30, active compounds read low 1.03 | locus YGL240W, strain doc1, active compounds read low 1.05 | locus YGL248W, strain PDE1, active compounds read low 1.02 | locus YGL253W, strain hxk2, active compounds read low 1.02 | locus YGR135W, strain pre9, active compounds read low 0.982 | locus YGR252W, strain gcn5, active compounds read low 0.994 | locus YHR013C, strain ard1, active compounds read low 1.06 | locus YHR027C, strain rpn1, active compounds read low 1.02 | locus YHR030C, strain SLT2, active compounds read low 1.01 and 1.09 | locus YHR079C, strain IRE1 (second series), active compounds read low 0.977 | locus YHR079C, strain IRE1, active compounds read low 1.09 | locus YHR094C, strain hxt1, active compounds read low 0.982 | locus YHR129C, strain ARP1, active compounds read low 1.02 | locus YHR142W, strain chs7, active compounds read low 1.03 | locus YHR200W, strain rpn10, active compounds read low 0.995 | locus YIL066C, strain RNR3, active compounds read low 1.02 | locus YIL073C, strain SPO22, active compounds read low 0.949 | locus YIL125W, strain kgd1, active compounds read low 0.993 | locus YIR030C, strain dcg1, active compounds read low 0.989 | locus YJL092W, strain hpr5, active compounds read low 1.02 | locus YJL095W, strain BCK1 (second series), active compounds read low 1.02 | locus YJL095W, strain BCK1, active compounds read low 1.02 and 1.04 | locus YJL115W, strain asf1, active compounds read low 1.03 | locus YJL129C, strain trk1, active compounds read low 1.01 | locus YJL134W, strain LCB3, active compounds read low 1.02 | locus YJL154C, strain vps35, active compounds read low 1.02 | locus YJL164C, strain tpk1, active compounds read low 1.02 | locus YJL166W, strain qcr8, active compounds read low 1.02 | locus YJL168C, strain set2, active compounds read low 0.99 | locus YJL187C, strain SWE1 (second series), active compounds read low 1.02 | locus YJR043C, strain POL32, active compounds read low 1.02 | locus YJR066W, strain TOR1, active compounds read low 1.01 | locus YJR075W, strain HOC1, active compounds read low 1.02 | locus YKL009W, strain mrt4, active compounds read low 0.988
